# Values of other authors in PubChem BioAssay AID977611.
# The campaign covered roughly 3,900 compounds. About 3,900 (100%) were called active. No cut-off is given here; in the data, nearly all actives have Kd up to about 4200 µM. So high a share suggests a set chosen from earlier hits. The list shows a part of the results. Starred links: 1 amine or outer side, 2 acyl side, 3 side chain; linkers in the order of their positions; H or OH if unused. *1 amine or outer side, *2 acyl side, *3 side chain or, on linkers, in order; H or OH if unused. Where a SMILES comes first, the peptide text is derived from it. Non-standard residues stand in square brackets, D forms with d. Square brackets hold non-standard residues; d marks the D form. Residues, ends and D or L forms follow the SMILES beside them. Peptide text beside a SMILES is read from it. [ ]: non-standard residue; d: D form. * marks the point of attachment. X1 = O=C([C@H](Cc1ccc(O[P+](O)(O)O)cc1)N[*:1])[*:2]; Orn(CH(NH2)2) = NC(N)NCCC[C@H](N)C(=O)O; AMC = Cc1cc(=O)oc2cc(N*)ccc12; pGlu = O=C1CC[C@@H](C(=O)O)N1
# Experiment: PubChem AID 977611
# Details: PDB protein-ligand complexes, literature Kd
compound,measurement,setting,value
CC(=O)N[C@@H](CCCCN)C(=O)N[C@@H](CCCCN)C(=O)N[C@@H](CCCNC(N)N)C(=O)N[C@@H](Cc1ccc(O)cc1)C(=O)N[C@@H](CO)C(=O)N[C@@H](CCCNC(N)N)C(=O)N[C@@H](CCC(=O)O)C(=O)N[C@@H](Cc1ccccc1)C(=O)N[C@@H](CC(C)C)C(=O)N[C@@H](CC(C)C)C(=O)NCC(=O)N[C@@H](Cc1ccccc1)C(N)=O (Ac-KK[Orn(CH(NH2)2)]YS[Orn(CH(NH2)2)]EFLLGF-NH2),Kd,"protein: EUKARYOTIC TRANSLATION INITIATION FACTOR 4E, PDB entry 4aza",103 nM (active)
CC(=O)N[C@H](C(=O)N[C@@H](CCC(N)=O)C(=O)NCC(=O)N[C@@H](CO)C(=O)NCC(=O)N[C@@H](C)C(=O)N[C@@H](Cc1ccccc1)C(=O)NCC(=O)N[C@@H](CCCNC(N)N)C(N)=O)C(C)C (Ac-VQGSGAFG[Orn(CH(NH2)2)]-NH2),Kd,"protein: Fab fragment of the mAb 106.3, PDB entry 3e8u",0.38 nM (active)
H-AAAFSFKKSFKLSGFSFK-OH,Kd,"protein: Ca2+-Calmodulin, PDB entry 1iwq",8.8 nM (active)
CC(C)C[C@H](NC(=O)[C@H](CCCNC(N)N)NC(=O)[C@H](CCCNC(N)N)NC(=O)[C@H](CCCCN)NC(=O)[C@H](C)NC(=O)[C@H](CO)NC(=O)CN)C(=O)N[C@@H](Cc1ccccc1)C(=O)NCC(=O)N[C@@H](CCC(=O)O)C(=O)O (H-GSAK[Orn(CH(NH2)2)][Orn(CH(NH2)2)]LFGE-OH),Kd,"protein: phospho-CDK2/cyclin A, PDB entry 1h28",300 nM (active)
Cc1n[nH]c(C)c1CCCOc1cc(C(=O)O)ccc1F,Kd,"protein: Transthyretin (V122I mutation), PDB entry 4hiq",6.2 nM (active)
OCCOCCOCCOCCOCCOCCOCCOCCOCCOCCOCCOCCOCCOCCOCCOCCOCCOCCOCCOCCOCCOCCOCCOCCOCCO,Kd,"protein: Prostaglandin-H2 D-isomerase L-PGDS C65A mutant, PDB entry 4oru",210000 nM (active)
same,Kd,"protein: Prostaglandin-H2 D-isomerase L-PGDS C65A-K59A double mutant, PDB entry 4orx",297000 nM (active)
same,Kd,"protein: Prostaglandin-H2 D-isomerase L-PGDS C65A-K59A double mutant, PDB entry 4ory",297000 nM (active)
OC[C@@H]1O[C@@H](O[C@H]2[C@H](O[C@@H]3CO[C@@H](O[C@@H]4CO[C@@H](O)[C@H](O)[C@H]4O)[C@H](O)[C@H]3O)OC[C@@H](O)[C@@H]2O)[C@H](O)[C@H]1O,Kd,"protein: SUGAR TRANSPORTER SOLUTE-BINDING PROTEIN, PDB entry 4c1t",70.8 nM (active)
OC[C@@H]1O[C@@H](O[C@@H]2[C@@H](O)[C@H](O[C@@H]3CO[C@@H](O)[C@H](O)[C@H]3O)OC[C@H]2O)[C@H](O)[C@H]1O,Kd,"protein: SUGAR TRANSPORTER SOLUTE-BINDING PROTEIN, PDB entry 4c1u",81 nM (active)
Nc1[nH]c(=S)nc2nc[nH]c12,Kd,"protein: 6-hydroxymethyl-7,8-dihydropterin pyrophosphokinase, PDB entry 4m5n",7500 nM (active)
CC(C)C[C@H](NC(=O)[C@H](CC(N)=O)NC(=O)[C@H](CC(C)C)NC(=O)[C@@H](NC(=O)[C@@H](NC(=O)[C@@H]1CCCN1C(=O)[C@H](CCCNC(N)N)NC(=O)[C@H](CCCCN)NC(=O)[C@@H]1CCCN1)[C@@H](C)O)[C@@H](C)O)C(=O)N[C@@H](Cc1ccccc1)C(=O)O (HELM PEPTIDE1{P.K.[NC(N)NCCC[C@H](N[*:1])C(=O)[*:2]].P.T.T.L.N.L.F}$$$$V2.0),Kd,"protein: Mitogen-activated protein kinase 8 isoform 4, PDB entry 1ukh",420 nM (active)
CC(C)C[C@H](NC(=O)[C@@H]1CCC(=O)N1)C(=O)N[C@@H](Cc1ccc(O)cc1)C(=O)N[C@@H](CCC(=O)O)C(=O)N[C@H](C=O)CC(N)=O (tested in a mixture with another compound) ([pGlu]LYEN-aldehyde),Kd,"protein: Sortilin, PDB entry 4po7",85 nM (active)
C[C@H](NC(=O)[C@@H]1CCCN1)C(=O)N[C@@H](CCCNC(N)N)C(=O)N1CCC[C@H]1C(=O)N1CCC[C@H]1C(=O)N[C@@H](CCCCN)C(=O)N1CCC[C@H]1C(=O)N[C@@H](CCCNC(N)N)C(=O)N1CCC[C@H]1C(=O)N[C@@H](CCCNC(N)N)C(=O)N[C@@H](CCCNC(N)N)C(=O)O (H-PA[Orn(CH(NH2)2)]PPKP[Orn(CH(NH2)2)]P[Orn(CH(NH2)2)][Orn(CH(NH2)2)]-OH),Kd,"protein: SH3-domain of CIN85, PDB entry 2bz8",2500 nM (active)
H-PDYFL-OH,Kd,"protein: Serine/threonine-protein phosphatase 2A activator PTPA, PDB entry 4ny3",49500 nM (active)
CC(C)C[C@H](NC(=O)[C@H](CCCCN)NC(=O)[C@H](CCCCN)NC(=O)[C@H](CC(C)C)NC(=O)[C@@H]1CCCN1C(=O)[C@H](CCCCN)NC(=O)[C@@H]1CCCN1)C(=O)N[C@@H](CCCNC(N)N)C(=O)N[C@@H](Cc1ccccc1)C(=O)N[C@@H](CC(=O)O)C(=O)O (H-PKPLKKL[Orn(CH(NH2)2)]FD-OH),Kd,"protein: phospho-CDK2/cyclin A, PDB entry 1h25",1800 nM (active)
CC(C)C[C@H](N)C(=O)NCC(=O)N[C@@H](CCCCN)C(=O)N[C@@H](CCCNC(N)N)C(=O)N[C@@H](CCCCN)C(=O)N[C@@H](Cc1ccc(O)cc1)C(=O)O (H-LGK[Orn(CH(NH2)2)]KY-OH),Kd,"protein: IMPORTIN SUBUNIT ALPHA-2, PDB entry 4ba3",2900 nM (active)
CC(C)C[C@H](NC(=O)[C@@H](NC(=O)[C@@H](N)[C@@H](C)O)C(C)C)C(=O)NCC(=O)N[C@@H](CCCCN)C(=O)N[C@@H](CCCNC(N)N)C(=O)N[C@@H](CCCCN)C(=O)O (H-TVLGK[Orn(CH(NH2)2)]K-OH),Kd,"protein: IMPORTIN SUBUNIT ALPHA-1A, PDB entry 4b8p",140 nM (active)
CC(C)C[C@H](NC(=O)[C@@H](NC(=O)[C@@H](N)CO)C(C)C)C(=O)NCC(=O)N[C@@H](CCCCN)C(=O)N[C@@H](CCCNC(N)N)C(=O)N[C@@H](CCCCN)C(=O)N[C@@H](CCCNC(N)N)C(=O)N[C@@H](Cc1cnc[nH]1)C(=O)O (H-SVLGK[Orn(CH(NH2)2)]K[Orn(CH(NH2)2)]H-OH),Kd,"protein: IMPORTIN SUBUNIT ALPHA-1A, PDB entry 2yns",25 nM (active)
CSCC[C@H](NC(=O)[C@H](Cc1cnc[nH]1)NC(=O)[C@H](CCC(N)=O)NC(=O)[C@H](CCCNC(N)N)NC(=O)[C@H](CCC(=O)O)NC(=O)[C@H](Cc1ccccc1)NC(=O)[C@H](CCCCN)NC(=O)[C@H](C)NC(=O)[C@H](C)NC(=O)[C@H](C)NC(=O)[C@@H](NC(=O)[C@H](CCC(=O)O)NC(=O)[C@@H](N)CCCCN)[C@@H](C)O)C(=O)N[C@@H](CC(=O)O)C(=O)N[C@@H](CO)C(N)=O (H-KETAAAKFE[Orn(CH(NH2)2)]QHMDS-NH2),Kd,"protein: Ribonuclease S(RNase S), PDB entry 1j7z",20 nM (active)
same,Kd,"protein: Ribonuclease S(RNase S), PDB entry 1j80",300 nM (active)
same,Kd,"protein: Ribonuclease S(RNase S), PDB entry 1j81",80 nM (active)
CC(=O)NCCCC[C@H](NC(=O)[C@H](CCCCN)NC(=O)[C@H](Cc1cnc[nH]1)NC(=O)[C@H](CCCNC(N)N)NC(C)=O)C(=O)Nc1ccc2c(C)cc(=O)oc2c1 (Ac-[Orn(CH(NH2)2)]HKK(Ac)-{AMC}),Kd,"protein: NAD-dependent protein deacetylase sirtuin-3, mitochondrial, PDB entry 4fz3",184000 nM (active)
CC(C)C[C@H](N)C(=O)NCC(=O)N[C@@H](CCCCN)C(=O)N[C@@H](CCCNC(N)N)C(=O)N[C@@H](CCCCN)C(=O)N[C@@H](CCCNC(N)N)C(=O)N[C@@H](Cc1cnc[nH]1)C(=O)O (H-LGK[Orn(CH(NH2)2)]K[Orn(CH(NH2)2)]H-OH),Kd,"protein: IMPORTIN SUBUNIT ALPHA, PDB entry 2ynr",1700 nM (active)
CSCC[C@H](NC(=O)[C@H](CC(C)C)NC(=O)[C@H](CCCCN)NC(=O)[C@H](CCCCN)NC(=O)[C@H](Cc1cnc[nH]1)NC(=O)[C@H](CCCNC(N)N)NC(=O)[C@@H](N)CO)C(=O)N[C@@H](Cc1ccccc1)C(=O)N[C@@H](CCCCN)C(=O)O (H-S[Orn(CH(NH2)2)]HKKLMFK-OH),Kd,"protein: phospho-CDK2/cyclin A, PDB entry 1h26",2900 nM (active)
CN(C)C1=NC(=O)c2ccccc2C1,Kd,"protein: Caspase-6, PDB entry 4n7j",3400 nM (active)
NC1=NC(=O)c2ccccc2C1,Kd,"protein: proCaspase-6, PDB entry 4n6g",3400 nM (active)
CCCCCCCCCCCCCCCC(=O)OC[C@@H](CO[P+](O)(O)O[C@@H]1[C@H](O)[C@H](O)[C@@H](O[P+](O)(O)O)[C@H](O[P+](O)(O)O)[C@H]1O)OC(=O)CCCCCCCCCCCCCCC,Kd,"protein: Steroidogenic factor 1 SF-1, PDB entry 4qk4",250 nM (active)
CCCCCCCCCCCCCCCC(=O)OC[C@@H](CO[P+](O)(O)OC1[C@H](O)[C@H](O[P+](O)(O)O)C(O[P+](O)(O)O)[C@H](O[P+](O)(O)O)[C@H]1O)OC(=O)CCCCCCCCCCCCCCC (some centres undefined),Kd,"protein: Steroidogenic factor 1 SF-1, PDB entry 4qjr",80 nM (active)
H-ATPAWN-OH,Kd,"protein: mRNA-capping enzyme subunit beta Pct1, PDB entry 4pn1",680 nM (active)
H-GASDGSGWSSENNPW-OH,Kd,"protein: protein TolB, PDB entry 2ivz",920 nM (active)
H-NDWLLPSY-OH,Kd,"protein: Microtubule-associated protein 1 light chain 3 (C32I, C119S, C122S mutation), PDB entry 4eoy",326 nM (active)
H-ANSNNPDWDF-OH,Kd,"protein: Humanized KR127 Fab, PDB entry 2eh8",11 nM (active)
CC(C)C[C@H](NC(=O)[C@H](Cc1ccccc1)NC(=O)[C@@H]1CCCN1C(=O)[C@@H](NC(=O)[C@H](CC(C)C)NC(=O)[C@H](CO)NC(=O)[C@H](Cc1c[nH]cn1)NC(=O)[C@H](Cc1c[nH]c2ccccc12)NC(=O)[C@@H]1CCCN1C(=O)[C@H](Cc1ccccc1)NC(=O)[C@@H](N)C(C)C)C(C)C)C(=O)N[C@@H](C)C(=O)N1CCC[C@H]1C(=O)N[C@@H](CO)C(=O)N[C@@H](CCC(N)=O)C(=O)O (H-VFPWHSLVPFLAPSQ-OH),Kd,"protein: Ataxin-1, PDB entry 2m41",8000 nM (active)
H-DWDFLPP-NH2,Kd,"protein: Gamma-aminobutyric acid receptor-associated protein, PDB entry 3dow",11500 nM (active)
C=CCO[C@]1(C(=O)O)C[C@@H](O[C@]2(C(=O)O)C[C@@H](O)[C@@H](O)[C@@H]([C@H](O)CO[C@]3(C(=O)O)C[C@@H](O)[C@@H](O)[C@@H]([C@H](O)CO)O3)O2)[C@@H](O)[C@@H]([C@H](O)CO)O1,Kd,"protein: antigen binding fragment of mAb S25-26, PDB entry 4m7j",781 nM (active)
CC(=O)N[C@@H](CC(=O)O)C(=O)N[C@H](C(=O)N[C@@H](CCC(=O)O)C(=O)N[C@H](C(=O)N[C@@H](Cc1ccc(O[P+](O)(O)O)cc1)C(=O)N[C@@H](CCC(=O)O)C(=O)N[C@@H](CO)C(=O)N1CCC[C@H]1C(=O)N[C@@H](Cc1ccc(O[P+](O)(O)O)cc1)C(=O)N[C@@H](C)C(=O)N[C@@H](CC(=O)O)C(=O)N1CCC[C@H]1C(=O)N[C@@H](CCC(=O)O)C(N)=O)C(C)C)[C@@H](C)O (Ac-DTEV[X1]ESP[X1]ADPE-NH2),Kd,"protein: C-termainl SH2 domain from phospholipase C-gamma-1 comprising residues 663-759( PLC?), PDB entry 2fci",70 nM (active)
CC(C)[C@H](NC(=O)[C@H](CCC(=O)O)NC(=O)[C@@H](NC(=O)[C@@H](N)CC(=O)O)[C@@H](C)O)C(=O)N[C@@H](Cc1ccc(O)cc1)C(=O)N[C@@H](CCC(=O)O)C(=O)N[C@@H](CO)C(=O)N1CCC[C@H]1C(=O)N[C@@H](Cc1ccc(O[P+](O)(O)O)cc1)C(=O)N[C@@H](C)C(=O)N[C@@H](CC(=O)O)C(=O)N1CCC[C@H]1C(=O)N[C@@H](CCC(=O)O)C(=O)O (H-DTEVYESP[X1]ADPE-OH),Kd,"protein: Proto-oncogene vav, PDB entry 2mc1",71000 nM (active)
O=C(Nc1ccc(-c2nn[nH]n2)cc1Cc1ccccc1)c1cccc(CC2CCCCC2)n1,Kd,"protein: KSHV Protease, PDB entry 4p3h",1000 nM (active)
